Assay results taken from PubChem BioAssay AID488847 (NMMLSC, 2010).
In all, about 330,000 compounds went through this assay and about 1,900 (0.58%) were called active.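 The calls were made as follows: active = inhibition of aptamer binding above 40%, roughly 3 SD of noise, on plates passing a quality check; inactive = the rest.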 What follows is part of a selection rich in actives, with near analogues and random picks from the rest.

The compounds below were run against Beta-adrenergic receptor kinase 1 (Homo sapiens) (UniProt P25098) (assay: compounds blocking aptamer binding on GRK2 – biochemical, human GRK2, bead flow cytometry, HTS, primary screen (AID 488847;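 also: median bead fluorescence of bound FAM aptamer so fluorescent compounds give negative values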)). Conditions: FAM-aptamer displacement from GRK2, at 10 µM, active compounds read high.
Sequence of Beta-adrenergic receptor kinase 1 (Homo sapiens) (P25098 whole entry, looked up): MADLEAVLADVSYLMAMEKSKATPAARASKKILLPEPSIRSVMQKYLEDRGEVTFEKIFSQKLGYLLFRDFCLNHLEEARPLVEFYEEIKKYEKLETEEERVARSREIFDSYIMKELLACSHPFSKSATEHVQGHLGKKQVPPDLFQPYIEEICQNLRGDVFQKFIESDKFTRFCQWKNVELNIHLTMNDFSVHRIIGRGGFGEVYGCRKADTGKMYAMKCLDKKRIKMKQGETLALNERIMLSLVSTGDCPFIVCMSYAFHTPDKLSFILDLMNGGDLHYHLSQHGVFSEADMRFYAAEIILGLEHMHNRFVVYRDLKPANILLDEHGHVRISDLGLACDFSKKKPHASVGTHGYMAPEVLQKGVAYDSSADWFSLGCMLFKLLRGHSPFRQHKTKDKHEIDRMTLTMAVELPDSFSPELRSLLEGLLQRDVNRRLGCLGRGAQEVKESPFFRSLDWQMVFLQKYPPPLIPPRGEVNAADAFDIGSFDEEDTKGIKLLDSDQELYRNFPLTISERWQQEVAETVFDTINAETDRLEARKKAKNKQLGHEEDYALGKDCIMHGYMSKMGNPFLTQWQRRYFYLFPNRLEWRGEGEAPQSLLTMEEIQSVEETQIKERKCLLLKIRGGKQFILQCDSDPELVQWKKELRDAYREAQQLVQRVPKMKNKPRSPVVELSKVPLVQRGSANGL

SMILES | inhibition of aptamer binding
CN(CC(=O)Nc1ccc(Cl)c(C(F)(F)F)c1)C(=O)CCC(=O)c1ccccc1 | 1% (inactive)
Cc1cc(C(=O)NC2CCN(Cc3ccccc3)CC2)n[nH]1 | 50% (active)
CC(C)CN(C(=O)c1ccc2c(c1)OCO2)C1CCS(=O)(=O)C1 (centres undefined) | 2% (inactive)
CCN1/C(=C\c2ccc3ccccc3[n+]2CC)Sc2cc(C)ccc21 | 96% (active)
CCOCCCNC(=O)c1ccc(CS(=O)(=O)c2cccc(C(F)(F)F)c2)o1 | 48% (active)
COc1ccc(Cn2c(=S)[nH]c3cc(C(=O)N4CCCCC4)ccc3c2=O)cc1 | 2% (inactive)
Cc1cccc(OCC(O)CN2CCN(S(=O)(=O)c3ccc(C)cc3C)CC2)c1 (centres undefined) | 1% (inactive)
CCOC(=O)c1cccc(NC(=O)c2ccc(F)cc2F)c1 | 3% (inactive)
Cc1cc(C)c2nc(N3CCC(C(=O)NCCN4CCOCC4)CC3)sc2c1 | 1% (inactive)
O=C1CCCCC1Sc1ccc(Cl)cc1[N+](=O)[O-] (centres undefined) | 1% (inactive)
CSc1nnc(SCc2nc3sc(C(=O)O)c(C)c3c(=O)[nH]2)s1 | 13% (inactive)
S=C(NNC(=S)NC1CC2CCC1C2)NC1CC2C=CC1C2 (centres undefined) | 0% (inactive)
CCOC(=O)c1cc2c(ccn2C)n1CC(=O)N1CCC(C)CC1 | 1% (inactive)
O=C(CNC(c1ccccc1)c1ccccc1)Nc1ccc(F)cc1 | 1% (inactive)
O=C1[C@@H]2C(c3cccnc3)=NO[C@@H]2C(=O)N1c1ccc(Cl)cc1Cl | 4% (inactive)
CCOC(=O)C1CCCN(CCSc2ccc(C)cc2)C1 (centres undefined) | 0% (inactive)
Cc1ccc(-c2cc(=O)[nH]c(NCc3ccccc3)n2)cc1 | 2% (inactive)
O=C(Nc1nnc(-c2ccccc2)o1)c1cccc(S(=O)(=O)N2CCOCC2)c1 | 49% (active)
Cc1cccc2nc(CNc3ccc(F)cc3)cn12 | 2% (inactive)
O=C(O)c1ccc2c(c1)C(=O)N(c1ccc(/C=C/C(=O)c3ccccc3)cc1)C2=O | 46% (active)
COc1ccc(C(=O)NCCNc2ccc([N+](=O)[O-])cn2)cc1 | 45% (active)
COCc1ccc(CN2CCC(Oc3ccc(C(=O)NCc4ccccn4)cc3)CC2)o1 | 0% (inactive)
COc1ccc(C2C(C#N)=C(N)Oc3cc(N)ccc32)cc1OC (centres undefined) | 0% (inactive)
CC1CCCCC1NC(=O)c1cc(=O)[nH]c2ccccc12 (centres undefined) | 0% (inactive)

SMILES | inhibition of aptamer binding
O=C(CNC(=O)COc1ccccc1)NCCc1ccccn1 | 0% (inactive)
O=C(C1CCC1)N1CCc2cc(S(=O)(=O)NCc3cccnc3)ccc21 | 0% (inactive)
COCCn1c(N)c(N(Cc2ccccc2)C(=O)C2CCCCC2)c(=O)[nH]c1=O | 0% (inactive)
CCC(C)(C(=O)NC1CCCCC1)N(C)C(=O)c1ccc2c(c1)OCO2 (centres undefined) | 47% (active)
COc1cccc(OC)c1C(=O)Nc1ccc2c(c1)n(C)c(=O)n2C | 1% (inactive)
CC1CCC(NC(=O)c2ccc(N3CCCC3=O)cc2)CC1 (centres undefined) | 0% (inactive)
CC(C)c1ccc(/C=C2\NC(=O)NC2=O)cc1 | 0% (inactive)
CCOC(=O)c1ccc(N/C(=N/S(=O)(=O)c2ccccc2)c2ccccc2)cc1 | 0% (inactive)
O=C(CSc1ccccc1)Nc1cccc(S(=O)(=O)N2CCOCC2)c1 | 2% (inactive)
O=C(Cc1ccc(Br)cc1)NCCc1ccccc1 | 1% (inactive)
Cc1ccc(S(=O)(=O)N2CCN(CC(=O)N/N=C/c3cc([N+](=O)[O-])ccc3Cl)CC2)cc1 | 0% (inactive)
CN(Cc1ccccc1)C(=O)c1ccc(COc2ccccc2)cc1 | 0% (inactive)
C/C=C\C=C\C(=O)N1CC2(CC(c3cccc(NC(=O)/C(C)=C\C)c3)=NO2)C[C@H]1C(N)=O (some centres undefined) | 1% (inactive)
Cc1ccc(OCCNC(=O)CCNS(=O)(=O)c2ccc(Br)cc2)cc1 | 1% (inactive)
Cc1ccn2cc(C(=O)NC3CCN(Cc4ccccc4)CC3)nc2c1 | 0% (inactive)
COc1ccc(Cl)cc1NC(=O)CCS(=O)(=O)c1cc2c(cc1C)NC(=O)CO2 | 80% (active)
Cc1cc2cc(CNC(=O)c3ccc(S(=O)(=O)N4CCOCC4)cc3)ccc2[nH]1 | 3% (inactive)
COc1ccc(Cl)cc1NC(=O)COC(=O)c1ccc(Br)o1 | 0% (inactive)
Cc1ccc(CN2C(=O)N/C(=C/c3cc(C)n(-c4ccccn4)c3C)C2=O)cc1 | 1% (inactive)
COc1cccc2c1OCC(C(=O)NCc1ccc(Cl)cc1Cl)=C2 | 0% (inactive)
C/C=C(/C)C(=O)Nc1cccc(C2=NOC3(C2)C[C@@H](C(N)=O)N(C(=O)C2(C)CC2)C3)c1 (some centres undefined) | 1% (inactive)
Cc1ccc(S(=O)(=O)C2(S(=O)(=O)c3ccc(C)cc3)CCCC2)cc1 | 0% (inactive)
Cc1nc(Nc2ccc3c(c2)OCCO3)c2nnn(Cc3ccccc3Cl)c2n1 | 0% (inactive)
O=c1[nH]c(CCl)nc2cc(-c3ccc(Cl)cc3)sc12 | 0% (inactive)

SMILES | inhibition of aptamer binding
COc1ccc(CNc2nc(NCc3ccc(OC)cc3)c3ncn(C4CCCC4)c3n2)cc1 | 0% (inactive)
O=C(CNC(=O)c1ccc(Br)o1)Nc1ccccc1 | 1% (inactive)
CCOc1ccc(S(=O)(=O)Nc2cccc(C(=O)NCC3(N4CCCCC4)CCCCC3)c2)cc1 | 0% (inactive)
CN(C)c1ccc(NC(=S)N(CCc2ccccc2)C2CC(=O)N(c3c(Cl)cccc3Cl)C2=O)cc1 (centres undefined) | 1% (inactive)
CCC(=O)c1ccc(OCC(=O)OCC(=O)N2CCc3ccccc3C2)cc1 | 3% (inactive)
Cc1nn(Cc2ccc(F)cc2)c(C)c1NC(=O)c1cccnc1Cl | 5% (inactive)
Cc1ccc(C(CNC(=O)Nc2ccccc2)N2CCN(C)CC2)cc1 (centres undefined) | 0% (inactive)
CCOC(=O)N1CCC(NC(=O)C(C)n2c3ccccc3c3cnn(C)c(=O)c32)CC1 (centres undefined) | 4% (inactive)
O=C(Nc1nnc(-c2ccco2)o1)c1ccc(S(=O)(=O)N2CCOCC2)cc1 | 0% (inactive)
CC(NC(=O)c1ccc(N2CCNCC2)c([N+](=O)[O-])c1)C12CC3CC(CC(C3)C1)C2 (centres undefined) | 0% (inactive)
CC(CC(=O)Nc1ccccc1)n1ccnc1 (centres undefined) | 1% (inactive)
O=C(NC1CC1)C1=C[C@H](c2coc3ccccc3c2=O)C[C@H](OCCCCO)O1 | 2% (inactive)
C=CC1=C(C(=O)O)N2C(=O)[C@@H](NC(=O)/C(=N\OCC(=O)O)c3csc(N)n3)[C@H]2SC1 | 66% (active)
O=C(Nc1ccccc1)Nc1ccc(C(F)(F)F)cn1 | 0% (inactive)
O=C1CSC(=O)N1CCOCCN1C(=O)CSC1=O | 3% (inactive)
CC(C)CN(C(=O)COC(=O)c1ccc2ccccc2c1)c1c(N)n(Cc2ccccc2)c(=O)[nH]c1=O | 0% (inactive)
COC(=O)c1ccc(C)c(NC(=O)C2CC(=O)N(C3CCCC(C)C3C)C2)c1 (centres undefined) | 63% (active)
C=C(C)C(=O)Nc1cccc(C2=NOC3(C2)C[C@H](C(N)=O)N(C(=O)C(c2ccccc2)c2ccccc2)C3)c1 (some centres undefined) | 91% (active)
C[C@H](NS(=O)(=O)c1ccc(Cl)cc1)C(=O)OCC(=O)N1CCOCC1 | 8% (inactive)
Cc1cccc(C(=O)OCC(=O)Nc2sc3c(c2C#N)CCC3)c1 | 6% (inactive)
CC1c2nc3ccccc3n2C(CC(=O)NCCCN2CCOCC2)C(=O)N1Cc1ccccc1 (centres undefined) | 0% (inactive)
Cc1ccc2[nH]c(=O)c(-c3nc4c(C)cccn4c3NCc3ccco3)cc2c1 | 0% (inactive)
CC(Oc1ccc(F)cc1)C(=O)N1CCN(c2ncccn2)CC1 (centres undefined) | 6% (inactive)
NC(=O)C1CCN(C(=O)c2ccc3c(=O)n(Cc4cccc(Br)c4)c(=S)[nH]c3c2)CC1 | 69% (active)

SMILES | inhibition of aptamer binding
CO/N=C(/CS(=O)(=O)c1ccc(Br)cc1)c1ccc(OC)cc1 | 2% (inactive)
CC1CCN(CC(=O)Nc2nccs2)CC1 | 1% (inactive)
O=C(Nc1ccccc1-c1nc2ccccc2[nH]c1=O)c1cccs1 | 1% (inactive)
CC(=O)N1CCC(C(=O)Nc2nc(-c3ccccc3)ns2)CC1 | 0% (inactive)
O=C(CCS(=O)(=O)c1ccc(Br)cc1)NCCc1ccc(Cl)cc1 | 49% (active)
COc1cc2c(-c3ccc4c(c3)OCO4)c(-c3ccsc3)oc(=O)c2cc1OC | 0% (inactive)
Cc1ccc(OCc2cc(C(=O)N(C)CCn3ccnc3C)no2)cc1C | 4% (inactive)
O=S(=O)(Nc1cccc(-c2ccc(N3CCOCC3)nn2)c1)c1ccc(Cl)c(Cl)c1 | 0% (inactive)
O=C(c1cccc(S(=O)(=O)N2CCCC2)c1)N(Cc1ccco1)C1CCS(=O)(=O)C1 (centres undefined) | 4% (inactive)
Cc1cc(C)n(C(=O)c2ccc(S(=O)(=O)N3CCCC3)cc2)n1 | 2% (inactive)
Cc1ccc(C(C)NC(=O)Cn2nc(C)c([N+](=O)[O-])c2C)cc1 (centres undefined) | 2% (inactive)
O=C(COc1ccccc1)NCCc1nc2ccccc2[nH]1 | 59% (active)
COc1cc(OC)cc(C(=O)OCC(=O)Nc2sccc2C(N)=O)c1 | 0% (inactive)
CN(CCc1ccccn1)S(=O)(=O)c1ccc2c3c(cccc13)C(=O)N2 | 0% (inactive)
CN=C(Nc1cccc(S(=O)(=O)N2CCOCC2)c1)c1ccccc1 | 79% (active)
O=C(c1ccc(Cl)cc1)c1ccc(OCC(O)CN2CCCCC2)cc1 (centres undefined) | 43% (active)
CCOC(=O)C(C)n1cnc2scc(-c3ccc(C)c(C)c3)c2c1=O (centres undefined) | 64% (active)
CCN1C(=O)[C@H]2[C@@H](c3ccc(SC4CCCCC4)c(OC)c3)N[C@@](Cc3ccccc3)(C(=O)OC)[C@H]2C1=O | 0% (inactive)
COc1ccc(Nc2nc(=O)[nH]nc2C)cc1 | 4% (inactive)
COc1cccc(/C=C(/CC(=O)Nc2ccc(N3CCOCC3)cc2)c2nc3ccccc3s2)c1 | 0% (inactive)
CCN1C(=O)[C@H]2[C@@H](c3ccc(-c4ccc(OC)cc4)cc3)N[C@@](Cc3ccccc3)(C(=O)OC)[C@H]2C1=O | 43% (active)
COc1ccc(C(=O)CCC(=O)Nc2ccc(Cl)cc2)cc1 | 1% (inactive)
